{
  "source": "PubChem BioAssay AID602440",
  "about": "(Sanford-Burnham Center for Chemical Genomics, 2012)",
  "note": "About 2,300 (0.64%) of roughly 360,000 compounds were called active. The sample as a whole holds a higher share of actives than the screen did. Values without a mark were called inactive. No stated cut-off is given here; in the data, active means inhibition mostly above about 40% (no sharp cut-off); inactive means mostly below about 27%.",
  "data": [
    {"molecular_target": "Sentrin-specific protease 8 (Homo sapiens) (UniProt Q96LD8)", "sequence (Q96LD8 whole entry, looked up)": "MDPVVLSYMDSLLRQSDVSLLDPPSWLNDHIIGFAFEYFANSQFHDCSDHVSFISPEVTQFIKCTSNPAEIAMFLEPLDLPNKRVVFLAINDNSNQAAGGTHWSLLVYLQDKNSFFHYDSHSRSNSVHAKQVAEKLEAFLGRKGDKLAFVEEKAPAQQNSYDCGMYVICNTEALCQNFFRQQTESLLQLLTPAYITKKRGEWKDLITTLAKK", "assay": "blockers of SENP8 deneddylase activity – biochemical, fluorescence, Nedd8 protein substrate, uHTS, primary screen (AID 602440)", "settings": "recombinant SENP8, Nedd8 substrate fluorescence; at 20 µM; hits give high values", "values": [
      {"smiles": "c1cc2c(cc1C1OCC3C(c4ccc5c(c4)OCO5)OCC13)OCO2", "note": "(stereo not given)", "inhibition": "62.3% (active)"},
      {"smiles": "O=C(O)C1CSC(c2cccnc2)N1", "note": "(stereo not given)", "inhibition": "6.7%"},
      {"smiles": "CC(Cc1ccccc1)NCCC(c1ccccc1)c1ccccc1", "note": "(stereo not given)", "inhibition": "8.1%"},
      {"smiles": "CCN(CC)CCOC(=O)c1cc2cc(COC)ccc2o1", "inhibition": "15.2%"},
      {"smiles": "CC(Cc1ccccc1)NC=O", "note": "(stereo not given)", "inhibition": "50.7% (active)"},
      {"smiles": "CC(C(=O)Nc1ccc(Cl)cc1Cl)N1CC=C(c2ccccc2)CC1", "note": "(stereo not given)", "inhibition": "26.7%"},
      {"smiles": "CCC(C)(O)C(=O)OC1C(=O)OC2CC3C(C)=CC(=O)C(O)C3(C)C3C4(O)OCC23C1C(C)C4O", "note": "(stereo not given)", "inhibition": "15.7%"},
      {"smiles": "CCN(CC)c1ccc([N+](=O)[O-])c2cccnc12", "inhibition": "36.3%"},
      {"smiles": "COc1ccc2c(c1)[C@]13CCCCC1C(C2)N(C)CC3", "note": "(stereo not given in full)", "inhibition": "2%"},
      {"smiles": "COC(=O)C1=C(c2cc3ccccc3o2)C[C@@H]2CC[C@H]1N2C(=O)NC1CCCCC1", "inhibition": "11.5%"},
      {"smiles": "COC(=O)C1=C(c2ccc(F)cc2OCc2ccccc2)C[C@@H]2CC[C@H]1N2C(=O)NCc1ccc(OC)c(OC)c1", "inhibition": "14.1%"},
      {"smiles": "C=CC12CN(C)[C@@H]3C4CO[C@H](C[C@H]41)[C@]1(C(=O)Nc4ccccc41)[C@@H]32", "note": "(stereo not given in full)", "inhibition": "40.4% (active)"},
      {"smiles": "CNC(=O)N(C)c1nnc(C(C)(C)C)s1", "inhibition": "17.7%"},
      {"smiles": "Cc1ccc(Cn2c(C)c3cnn(CC(=O)N4CCC5(CC4)OCCO5)c(=O)c3c2C)cc1", "inhibition": "-29%"},
      {"smiles": "CCOC(=O)CNC(=O)N1Cc2cc(N3CCCCC3)ccc2-n2nncc2C1", "inhibition": "-24.7%"},
      {"smiles": "CCOC(=O)CC(SP1(=S)OCC2(CCCCO2)C(C2CCCCO2)O1)C(=O)OCC", "note": "(stereo not given)", "inhibition": "2.3%"},
      {"smiles": "CN(C)C(=O)Oc1ccc2c(c1)O/C(=C\\c1ccccc1)C2=O", "inhibition": "-9.7%"},
      {"smiles": "COC1C(O)C(C)OC(OC2CCC3(C=O)C(CCC4C3CCC3(C)C(C5=CC(=O)OC5)CCC43O)C2)C1O", "note": "(stereo not given)", "inhibition": "66.8% (active)"},
      {"smiles": "CC(=CCOc1ccc2ccc(=O)oc2c1)C1=CC(=O)C(C)(C)O1", "inhibition": "-260%"},
      {"smiles": "CCOCCc1c(O)[nH]c(=S)[nH]c1=O", "inhibition": "21.8%"},
      {"smiles": "COc1ccccc1N=Nc1c(O)[nH]c(=S)[nH]c1=O", "inhibition": "49% (active)"},
      {"smiles": "CCOP(=O)(OCC)C(NC(=O)c1ccc(OC)cc1)C(Cl)(Cl)Cl", "note": "(stereo not given)", "inhibition": "4.3%"},
      {"smiles": "O=c1[nH]c(=O)n(CCc2ccccc2)c(O)c1/C=N/N1CCOCC1", "inhibition": "11.3%"},
      {"smiles": "CC(C)CN1CCN(Cc2ccccc2C(F)(F)F)CC1CCO", "note": "(stereo not given)", "inhibition": "-4%"},
      {"smiles": "O=c1c2ccccc2nc(/C=C/c2ccco2)n1-c1ccccc1O", "inhibition": "-36.8%"},
      {"smiles": "CC(=O)Nc1ccc(C(=O)C(Cc2ccccc2)N(C)C)cc1", "note": "(stereo not given)", "inhibition": "-0.4%"},
      {"smiles": "O=C1N=c2ccccc2=C/C1=C\\c1c(O)[nH]c(=S)[nH]c1=O", "inhibition": "-52.5%"},
      {"smiles": "O=C(O)CCn1cc(C=C2C(=O)NC(=S)NC2=O)c(-c2cccc(Br)c2)n1", "inhibition": "2.3%"},
      {"smiles": "CN(c1ccccc1)c1ccc([N+](=O)[O-])c2nonc12", "inhibition": "44.1% (active)"},
      {"smiles": "CCOC(=O)[C@]12Cc3ccccc3[C@H]1N(C1CCCCC1)C(=O)c1cc(OC)ccc12", "inhibition": "-7.7%"},
      {"smiles": "N[C@@H](Cc1c[nH]c2ccccc12)c1nnc(SCc2c(F)cccc2Cl)o1", "inhibition": "18%"},
      {"smiles": "COc1ccc(C(=O)CC2C(=O)N(C)C(=O)N(C)C2=O)cc1", "inhibition": "42.5% (active)"},
      {"smiles": "C[C@]12CCCCC1=CC(=O)C1C2CC[C@@]2(C)C1C[C@@H](F)[C@@H]2O", "note": "(stereo not given in full)", "inhibition": "-0.8%"},
      {"smiles": "O=C1NC(=O)N(c2ccccc2)C(=O)/C1=C/c1ccc([N+](=O)[O-])s1", "inhibition": "64.6% (active)"},
      {"smiles": "c1ccc(N2Cc3ccccc3-n3nncc3C2)nc1", "inhibition": "14.6%"},
      {"smiles": "C[C@]12CC[C@H](O)C[C@H]1CC[C@@H]1C2CC[C@]2(C)[C@@H](C3=CC(=O)OC3)[C@@H](O)C[C@]12O", "note": "(stereo not given in full)", "inhibition": "15.3%"},
      {"smiles": "C=Cn1ccnc1P(=S)(c1cc(N(CC)CC)ns1)c1nccn1C=C", "inhibition": "1.5%"},
      {"smiles": "O=C1/C(=C\\c2ccc3c(c2)OCO3)N2CCC1CC2", "inhibition": "13.7%"},
      {"smiles": "CNP1(NC)=Nc2nn(-c3ccccc3)c(N)c2C(c2ccccc2)=N1", "inhibition": "21.7%"},
      {"smiles": "COc1ccc(C(=O)C2CN(C)CC2C(=O)c2ccc(OC)cc2)cc1", "note": "(stereo not given)", "inhibition": "14.3%"},
      {"smiles": "CC1=C2C(=O)C3C(CC=C4CC(OC5OC(O)C(O)C(O)C5CO)CCC43C)C2CCC12OC1CC(C)CNC1C2C", "note": "(stereo not given)", "inhibition": "41.4% (active)"},
      {"smiles": "C[N+]12CN3CN(CN(C3)C1)C2", "inhibition": "12.2%"},
      {"smiles": "c1cc2c(cc1[C@H]1OC[C@H]3[C@@H]1CO[C@@H]3c1ccc3c(c1)OCO3)OCO2", "inhibition": "12.2%"},
      {"smiles": "CC(=O)OC1C2(CC3N4C(=O)C5(CO)SSC4(CC31O)C(=O)N5C)OC(C)C(C)(C)C2=O", "note": "(stereo not given)", "inhibition": "-4.6%"},
      {"smiles": "CCCCCCCCCCCCn1ccc(=N)cc1", "inhibition": "26.2%"}
    ]}
  ]
}
